Inconclusive results are not listed. Activity calls are given as the source filed them. Unless noted, the call rests on the fitted dose curve; in most records, active means well fitted curve in the direction sought with a large enough effect; inconclusive means small, poorly fitted or top-dose-only effect, or another doubt; inactive means no such curve, though single readings can be large; an effect the other way counts as inactive or inconclusive.
What was measured:
[1] = target: Glucocorticoid receptor (Homo sapiens) (UniProt P04150); test: GR-GFP Redistribution (AID 450;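 active means compounds whose dose series gives a full or clear partial fitted curve of increased nuclear translocation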; further: potency means the concentration at half of the fitted maximal effect)
Sequence of Glucocorticoid receptor (Homo sapiens) (P04150 whole entry, looked up, the tested form may be a part): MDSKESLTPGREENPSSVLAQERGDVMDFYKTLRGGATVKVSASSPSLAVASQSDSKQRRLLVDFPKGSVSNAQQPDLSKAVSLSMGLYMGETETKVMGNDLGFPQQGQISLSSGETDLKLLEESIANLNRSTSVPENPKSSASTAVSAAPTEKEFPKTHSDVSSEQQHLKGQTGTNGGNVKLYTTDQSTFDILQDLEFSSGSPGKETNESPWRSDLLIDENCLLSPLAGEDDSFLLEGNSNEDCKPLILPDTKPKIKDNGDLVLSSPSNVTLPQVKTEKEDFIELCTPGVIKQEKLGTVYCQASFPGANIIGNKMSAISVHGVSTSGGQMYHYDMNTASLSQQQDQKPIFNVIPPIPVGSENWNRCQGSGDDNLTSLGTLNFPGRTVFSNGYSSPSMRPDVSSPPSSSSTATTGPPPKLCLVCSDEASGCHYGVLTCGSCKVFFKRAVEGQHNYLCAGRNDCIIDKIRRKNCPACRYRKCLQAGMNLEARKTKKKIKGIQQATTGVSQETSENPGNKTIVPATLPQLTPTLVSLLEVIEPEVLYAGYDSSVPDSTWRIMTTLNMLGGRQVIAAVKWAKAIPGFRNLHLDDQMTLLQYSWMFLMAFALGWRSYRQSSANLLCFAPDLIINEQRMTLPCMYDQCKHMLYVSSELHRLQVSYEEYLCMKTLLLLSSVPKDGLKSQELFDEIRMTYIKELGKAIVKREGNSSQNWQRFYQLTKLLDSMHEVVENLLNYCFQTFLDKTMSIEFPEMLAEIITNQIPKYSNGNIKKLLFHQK

[2] = target: Glucocorticoid receptor (Homo sapiens) (UniProt P04150); test: GR-EFC Redistribution (AID 451; calls by dose curve; further: potency means the concentration at half of the fitted maximal effect); conditions: CHO-K1 GR-EFC translocation, beta-gal luminescence, 2 h
Summary of the method: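 CHO-K1 cells stably expressing nuclear-localized β-gal enzyme acceptor and GR fused C-terminally to the enzyme donor fragment; ligand-driven nuclear translocation restores β-gal by complementation. Compounds titrated up to 46 uM final, 2 h at 37 °C; luminescence read.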

[3] = target: Mitogen-activated protein kinase 10 (Mus musculus) (UniProt Q61831); test: JNK3 AlphaScreen Assay (AID 530; active means well fitted curve in either direction with a large enough effect, not every such curve was filed as active;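 further: kinase came from lysate of stimulated human HepG2 cells; signal reports phosphorylation of biotinylated GST-cJun 1-79 at Ser73 with 10 µM ATP; on the % scale 0 is the no-effect control and ±100 the full control effect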)
Summary of the method: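 Inhibitors reduce antibody binding to phosphorylated biotin-cJun, lowering AlphaScreen luminescence. Lysates from HepG2 cells pre-activated by IL-1beta plus TNF-alpha supplied JNK3; compounds were titrated.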

[4] = target: ATP-dependent 6-phosphofructokinase (Trypanosoma brucei brucei) (UniProt O15648); test: qHTS Assay to Find Inhibitors of T. brucei phosphofructokinase: hit validation (AID 492961);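 further: luminescence reports ADP formed as PFK phosphorylates fructose-6-phosphate with ATP; on the % scale 0 is the no-effect control and ±100 the full control effect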
Sequence of ATP-dependent 6-phosphofructokinase (Trypanosoma brucei brucei) (O15648 whole entry, looked up): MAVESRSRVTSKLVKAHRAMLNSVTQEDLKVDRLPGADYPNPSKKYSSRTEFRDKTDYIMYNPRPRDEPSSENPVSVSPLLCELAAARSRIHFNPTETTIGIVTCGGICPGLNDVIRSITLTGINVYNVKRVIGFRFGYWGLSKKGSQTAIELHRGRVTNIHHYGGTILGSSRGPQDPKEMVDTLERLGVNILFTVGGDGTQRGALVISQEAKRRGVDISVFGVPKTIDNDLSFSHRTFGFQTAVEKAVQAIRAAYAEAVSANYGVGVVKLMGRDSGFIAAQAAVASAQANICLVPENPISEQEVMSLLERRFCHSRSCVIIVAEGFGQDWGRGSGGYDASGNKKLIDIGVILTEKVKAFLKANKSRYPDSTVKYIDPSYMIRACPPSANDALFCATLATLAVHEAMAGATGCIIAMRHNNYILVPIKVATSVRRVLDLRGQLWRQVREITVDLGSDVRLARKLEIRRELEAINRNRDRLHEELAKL
Summary of the method: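 PFK 1.25 nM, F6P 0.5 mM, ATP 0.1 mM, MgCl2 5 mM, 0.1 M TEA pH 8.0, Tween20 0.01%, BSA 0.1%; 45 min RT. ADP-Glo two-step detection, luminescence. qHTS titration; curve fitting with curve-class categorization.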

[5] = target: DNA dC->dU-editing enzyme APOBEC-3G (Homo sapiens) (UniProt Q9HC16); test: qHTS for inhibitors of Vif-A3G interactions: Validation (AID 588379); further: 0% is about no effect
Sequence of DNA dC->dU-editing enzyme APOBEC-3G (Homo sapiens) (Q9HC16 whole entry, looked up): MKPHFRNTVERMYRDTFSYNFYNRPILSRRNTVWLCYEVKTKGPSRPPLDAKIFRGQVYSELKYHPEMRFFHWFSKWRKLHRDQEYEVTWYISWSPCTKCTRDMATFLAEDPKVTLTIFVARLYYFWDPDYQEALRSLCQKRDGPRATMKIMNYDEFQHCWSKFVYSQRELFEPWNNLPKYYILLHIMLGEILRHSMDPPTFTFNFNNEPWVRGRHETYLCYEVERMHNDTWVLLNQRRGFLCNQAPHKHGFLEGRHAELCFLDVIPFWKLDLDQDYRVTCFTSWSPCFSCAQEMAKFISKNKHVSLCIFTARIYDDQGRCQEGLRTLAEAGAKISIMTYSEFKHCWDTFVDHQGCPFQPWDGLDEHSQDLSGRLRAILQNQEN
Summary of the method: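 HeLa cells stably expressing Vif and A3G-eYFP, 700 cells/well, incubated overnight at 37 deg C, then exposed to compound overnight at 37 deg C. Inhibition of Vif-mediated degradation read as increased yellow fluorescence (Ex 488/Em 500-530) by laser-scanning cytometry.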

[6] = target: Luciferin 4-monooxygenase (Photinus pyralis) (UniProt P08659); test: Biochemical firefly luciferase enzyme assay for NPC (AID 624030);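 further: purified P. pyralis luciferase at 10 nM with luciferin and ATP substrate; 0% = DMSO and -100% = full luciferase inhibition by PTC124 control; nearly all actives have a fitted effect of over 70% in size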
Sequence of Luciferin 4-monooxygenase (Photinus pyralis) (P08659 whole entry, looked up): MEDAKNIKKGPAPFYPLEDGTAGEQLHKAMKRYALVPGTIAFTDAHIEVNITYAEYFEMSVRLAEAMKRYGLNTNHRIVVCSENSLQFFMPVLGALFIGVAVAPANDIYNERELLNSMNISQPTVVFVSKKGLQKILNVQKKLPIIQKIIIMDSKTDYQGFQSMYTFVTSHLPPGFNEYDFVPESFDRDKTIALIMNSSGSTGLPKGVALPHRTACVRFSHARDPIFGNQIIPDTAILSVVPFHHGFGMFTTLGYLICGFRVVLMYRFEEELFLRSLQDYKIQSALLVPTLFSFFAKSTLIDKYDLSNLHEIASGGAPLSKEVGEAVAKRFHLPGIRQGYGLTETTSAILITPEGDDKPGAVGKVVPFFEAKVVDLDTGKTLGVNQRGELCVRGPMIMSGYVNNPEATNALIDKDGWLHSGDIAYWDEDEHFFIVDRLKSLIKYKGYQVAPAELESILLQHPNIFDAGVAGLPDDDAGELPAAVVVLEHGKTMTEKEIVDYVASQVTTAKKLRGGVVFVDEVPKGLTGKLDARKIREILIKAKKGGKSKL
Summary of the method: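 Counter-screen for direct inhibition of the luciferase enzyme by approved-drug library compounds, run at 10 nM enzyme in 50 mM Tris acetate (final). Luminescence was read within 5 min of enzyme-buffer addition and normalized to PTC124 versus DMSO (0%).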

[7] = S16 Schwann cell viability assay (CellTiter-Glo assay) (AID 624031);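 further: cellular ATP luminescence as a viability measure; plate controls were DMSO-treated cells for no effect and cell-free wells for full effect; nearly all actives have a fitted effect of over 70% in size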
Summary of the method: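 This viability control uses native rat S16 Schwann cells grown in DMEM plus 10% FBS. After a 24 h compound treatment at 37 °C, CellTiter-Glo luminescence reports ATP content, scaled against DMSO-treated and cell-free wells.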

[8] = S16 Schwann cell PMP22 intronic element firefly luciferase assay (AID 624032);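 further: plate controls were DMSO for no effect and PTC124 positive control mean for full effect; nearly all actives have a fitted effect of over 30% in size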
Summary of the method: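 Rat S16 Schwann cells stably carrying a PMP22 intronic element-driven Fluc reporter were seeded overnight, then exposed to compounds for 24 h at 37 °C. Luminescence was normalized to PTC124 (positive control) and DMSO (0% activity).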

[9] = S16 Schwann cell PMP22 intronic element beta-lactamase assay (AID 624044; calls by dose curve;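 further: 0% = DMSO and -100% = potassium clavulanate positive control; nearly all actives have a fitted effect of over 15% in size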); conditions: S16 rat Schwann cells, PMP22 element beta-lactamase FRET, 24 h; ratio activity, negative = inhibition: at 38.3 µM (top of the series)
Summary of the method: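 Rat S16 Schwann cells with beta-Lac driven by a PMP22 intronic element, compound-treated 24 h at 37 °C. LiveBLAzer FRET B/G read: 460 nm normalized to potassium clavulanate vs DMSO; 535 nm FRET as viability; concentration-effect curves classified.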

[10] = qHTS profiling for inhibitors of Plasmodium falciparum proliferation (AID 504749); further: nearly all actives have a fitted effect of over 60% in size; further: potency means the concentration at half of the fitted maximal effect;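 on activity, negative = inhibition: 0% = DMSO vehicle and full inhibition = artemisinin control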; conditions: P. falciparum in erythrocytes, SYBR Green DNA, 72 h, at 28.7 µM (top of the series)
Summary of the method: (§1)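 Parasite proliferation within erythrocytes, 72 h exposure. Endpoint: SYBR Green I fluorescence after overnight lysis at room temperature. Controls: 0.29 uM artemisinin, DMSO.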

[11] = test system: 3D7; test: as above; conditions: P. falciparum in erythrocytes, SYBR Green DNA, 72 h; series mostly up to 28.7 µM
Summary of the method: as §1

[12] = test system: C2A; test: as above; conditions: P. falciparum in erythrocytes, SYBR Green DNA, 72 h; series mostly up to 28.7 µM
Summary of the method: as §1

[13] = test system: CP191; test: as above; conditions: P. falciparum in erythrocytes, SYBR Green DNA, 72 h; series mostly up to 28.7 µM
Summary of the method: as §1

[14] = test system: CP192; test: as above; conditions: P. falciparum in erythrocytes, SYBR Green DNA, 72 h; series mostly up to 28.7 µM
Summary of the method: as §1

[15] = test system: CP217; test: as above; conditions: P. falciparum in erythrocytes, SYBR Green DNA, 72 h; series mostly up to 28.7 µM
Summary of the method: as §1

[16] = test system: CP237; test: as above; conditions: P. falciparum in erythrocytes, SYBR Green DNA, 72 h; series mostly up to 28.7 µM
Summary of the method: as §1

[17] = test system: CP250; test: as above; conditions: P. falciparum in erythrocytes, SYBR Green DNA, 72 h; series mostly up to 28.7 µM
Summary of the method: as §1

[18] = test system: CP256; test: as above; conditions: P. falciparum in erythrocytes, SYBR Green DNA, 72 h; series mostly up to 28.7 µM
Summary of the method: as §1

[19] = test system: CP262; test: as above; conditions: P. falciparum in erythrocytes, SYBR Green DNA, 72 h; series mostly up to 28.7 µM
Summary of the method: as §1

[20] = test system: CP268; test: as above; conditions: P. falciparum in erythrocytes, SYBR Green DNA, 72 h; series mostly up to 28.7 µM
Summary of the method: as §1

[21] = test system: CP269; test: as above; conditions: P. falciparum in erythrocytes, SYBR Green DNA, 72 h; series mostly up to 28.7 µM
Summary of the method: as §1

[22] = test system: CP297; test: as above; conditions: P. falciparum in erythrocytes, SYBR Green DNA, 72 h; series mostly up to 28.7 µM
Summary of the method: as §1

[23] = test system: CP315; test: as above; conditions: P. falciparum in erythrocytes, SYBR Green DNA, 72 h; series mostly up to 28.7 µM
Summary of the method: as §1

[24] = test system: CP329; test: as above; conditions: P. falciparum in erythrocytes, SYBR Green DNA, 72 h; series mostly up to 28.7 µM
Summary of the method: as §1

[25] = test system: DIV14; test: as above; conditions: P. falciparum in erythrocytes, SYBR Green DNA, 72 h; series mostly up to 28.7 µM
Summary of the method: as §1

[26] = test system: DIV17; test: as above; conditions: P. falciparum in erythrocytes, SYBR Green DNA, 72 h; series mostly up to 28.7 µM
Summary of the method: as §1

[27] = test system: Dd2; test: as above; conditions: P. falciparum in erythrocytes, SYBR Green DNA, 72 h; series mostly up to 28.7 µM
Summary of the method: as §1

[28] = test system: ECU; test: as above; conditions: P. falciparum in erythrocytes, SYBR Green DNA, 72 h; series mostly up to 28.7 µM
Summary of the method: as §1

[29] = test system: FAB9; test: as above; conditions: P. falciparum in erythrocytes, SYBR Green DNA, 72 h; series mostly up to 28.7 µM
Summary of the method: as §1

[30] = test system: GB4; test: as above; conditions: P. falciparum in erythrocytes, SYBR Green DNA, 72 h; series mostly up to 28.7 µM
Summary of the method: as §1

[31] = test system: HB3; test: as above; conditions: P. falciparum in erythrocytes, SYBR Green DNA, 72 h; series mostly up to 28.7 µM
Summary of the method: as §1

[32] = test system: JCK; test: as above; conditions: P. falciparum in erythrocytes, SYBR Green DNA, 72 h; series mostly up to 28.7 µM
Summary of the method: as §1

[33] = test system: PAD; test: as above; conditions: P. falciparum in erythrocytes, SYBR Green DNA, 72 h; series mostly up to 28.7 µM
Summary of the method: as §1

[34] = test system: PC49; test: as above; conditions: P. falciparum in erythrocytes, SYBR Green DNA, 72 h; series mostly up to 28.7 µM
Summary of the method: as §1

[35] = test system: TAB113; test: as above; conditions: P. falciparum in erythrocytes, SYBR Green DNA, 72 h; series mostly up to 28.7 µM
Summary of the method: as §1

[36] = test system: W2; test: as above; conditions: P. falciparum in erythrocytes, SYBR Green DNA, 72 h; series mostly up to 28.7 µM
Summary of the method: as §1

[37] = target: Cytochrome P450 2D6 (Homo sapiens) (UniProt P10635); test: qHTS Assay for Inhibitors and Substrates of Cytochrome P450 2D6 (AID 891);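 further: luciferin methyl ether substrate demethylated by CYP2D6 with NADPH regeneration; on the % scale 0 is the no-effect control and ±100 the full control effect; nearly all actives have a fitted effect of over 60% in size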
Sequence of Cytochrome P450 2D6 (Homo sapiens) (P10635 whole entry, looked up): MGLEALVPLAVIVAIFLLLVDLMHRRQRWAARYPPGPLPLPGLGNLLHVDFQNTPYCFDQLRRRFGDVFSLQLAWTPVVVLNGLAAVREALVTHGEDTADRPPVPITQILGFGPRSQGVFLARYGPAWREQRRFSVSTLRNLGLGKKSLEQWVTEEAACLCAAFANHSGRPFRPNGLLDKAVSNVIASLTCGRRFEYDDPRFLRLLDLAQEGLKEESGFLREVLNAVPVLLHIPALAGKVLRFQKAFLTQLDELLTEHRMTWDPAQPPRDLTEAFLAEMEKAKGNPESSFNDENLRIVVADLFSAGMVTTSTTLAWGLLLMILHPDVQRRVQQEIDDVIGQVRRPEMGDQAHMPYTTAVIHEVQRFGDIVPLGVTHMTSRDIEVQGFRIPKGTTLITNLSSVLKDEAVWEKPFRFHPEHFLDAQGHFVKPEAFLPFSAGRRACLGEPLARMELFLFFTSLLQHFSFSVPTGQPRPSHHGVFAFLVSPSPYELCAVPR
Summary of the method: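 Human CYP2D6 (5 nM) with 30 uM Luciferin-ME EGE (at Km) in 100 mM KPO4, compound preincubated 10 min, then NADPH regeneration system for 60 min at room temperature. Luciferin read by luminescence; normalized to 1.43 uM quinidine.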

[38] = target: Cytochrome P450 2C19 (Homo sapiens) (UniProt P33261); test: qHTS Assay for Inhibitors and Substrates of Cytochrome P450 2C19 (AID 899); further: nearly all actives have a fitted effect of over 60% in size; further: potency means the concentration at half of the fitted maximal effect; on activity, negative = inhibition: on the % scale 0 is the no-effect control and ±100 the full control effect
Sequence of Cytochrome P450 2C19 (Homo sapiens) (P33261 whole entry, looked up): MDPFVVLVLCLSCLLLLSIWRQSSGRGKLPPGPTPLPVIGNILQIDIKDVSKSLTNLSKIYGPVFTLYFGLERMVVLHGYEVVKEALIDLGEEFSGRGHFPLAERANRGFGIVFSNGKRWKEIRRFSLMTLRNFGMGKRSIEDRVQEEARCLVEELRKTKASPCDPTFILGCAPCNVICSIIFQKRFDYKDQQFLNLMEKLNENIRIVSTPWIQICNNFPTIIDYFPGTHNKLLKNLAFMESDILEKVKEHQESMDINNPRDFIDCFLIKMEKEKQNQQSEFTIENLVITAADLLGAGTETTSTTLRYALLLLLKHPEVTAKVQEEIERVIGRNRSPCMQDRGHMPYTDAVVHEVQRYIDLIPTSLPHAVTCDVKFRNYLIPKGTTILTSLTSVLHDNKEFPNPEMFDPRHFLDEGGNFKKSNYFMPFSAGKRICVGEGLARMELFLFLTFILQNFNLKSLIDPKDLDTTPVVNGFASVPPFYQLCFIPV
Summary of the method: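 Human CYP2C19 (5nM) with Luciferin-H EGE at 10uM (its KM) in 50mM KPO4 was preincubated with compound for 10 min at 37C. NADPH regeneration started a 60 min 37C reaction. Luciferin was read by luminescence, normalized to 57uM ketoconazole.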

[39] = target: 3',5'-cyclic-AMP phosphodiesterase 4B (Homo sapiens) (UniProt Q07343); test: qHTS Assay for Inhibitors of PDE-IV (AID 607; active means well fitted activation curve with a large enough effect in the main read-out, with a control signal flat, not every such curve was filed as active; further: % of control where 0% means no effect)
Sequence of 3',5'-cyclic-AMP phosphodiesterase 4B (Homo sapiens) (Q07343 whole entry, looked up): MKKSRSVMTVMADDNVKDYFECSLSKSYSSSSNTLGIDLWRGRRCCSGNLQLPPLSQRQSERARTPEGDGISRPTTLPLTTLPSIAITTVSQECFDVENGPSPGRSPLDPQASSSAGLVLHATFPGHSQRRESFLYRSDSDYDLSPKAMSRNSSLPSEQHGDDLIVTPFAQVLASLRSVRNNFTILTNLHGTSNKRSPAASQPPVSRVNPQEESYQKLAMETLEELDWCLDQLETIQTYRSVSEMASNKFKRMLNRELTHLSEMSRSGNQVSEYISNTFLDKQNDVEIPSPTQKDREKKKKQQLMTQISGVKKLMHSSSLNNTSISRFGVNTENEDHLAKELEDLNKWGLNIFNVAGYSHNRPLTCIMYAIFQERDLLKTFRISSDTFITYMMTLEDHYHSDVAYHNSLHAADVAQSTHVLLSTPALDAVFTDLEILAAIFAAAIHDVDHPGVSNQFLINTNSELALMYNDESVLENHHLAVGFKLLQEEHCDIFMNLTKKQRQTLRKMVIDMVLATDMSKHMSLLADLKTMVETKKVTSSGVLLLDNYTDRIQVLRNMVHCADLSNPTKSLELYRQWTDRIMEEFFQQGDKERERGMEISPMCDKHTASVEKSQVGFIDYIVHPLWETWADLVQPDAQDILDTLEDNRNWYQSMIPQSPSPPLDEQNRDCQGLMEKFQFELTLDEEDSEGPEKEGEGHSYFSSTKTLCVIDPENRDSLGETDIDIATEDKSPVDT
Summary of the method: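 ACTOne HEK293 cells carry a modified cAMP-gated CNG channel and express endogenous PDE4; plated 1000 cells/well, compounds up to 22.9 uM final. Membrane-potential dye fluorescence (ex 535/em 590) was read; parental cells received 10 uM forskolin + 100 uM RO 20-1724.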

[40] = target: Cytochrome P450 2C9 (Homo sapiens) (UniProt P11712); test: qHTS Assay for Inhibitors and Substrates of Cytochrome P450 2C9 (AID 883); further: on the % scale 0 is the no-effect control and ±100 the full control effect; nearly all actives have a fitted effect of over 60% in size
Sequence of Cytochrome P450 2C9 (Homo sapiens) (P11712 whole entry, looked up): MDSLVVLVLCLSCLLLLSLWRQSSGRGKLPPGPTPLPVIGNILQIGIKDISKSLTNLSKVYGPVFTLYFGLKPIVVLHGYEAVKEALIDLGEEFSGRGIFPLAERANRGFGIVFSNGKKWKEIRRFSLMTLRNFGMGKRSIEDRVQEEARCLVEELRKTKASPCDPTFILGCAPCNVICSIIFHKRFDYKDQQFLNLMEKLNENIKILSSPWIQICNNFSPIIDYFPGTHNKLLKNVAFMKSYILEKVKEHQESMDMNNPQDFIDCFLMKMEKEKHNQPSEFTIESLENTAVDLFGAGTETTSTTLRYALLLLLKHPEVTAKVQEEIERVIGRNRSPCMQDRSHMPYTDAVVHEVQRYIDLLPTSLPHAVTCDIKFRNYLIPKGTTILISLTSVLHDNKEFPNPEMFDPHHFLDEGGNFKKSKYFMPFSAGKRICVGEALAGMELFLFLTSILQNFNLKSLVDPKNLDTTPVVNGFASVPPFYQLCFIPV
Summary of the method: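 Human CYP2C9 (10nM) hydroxylated Luciferin-H (100uM, at its KM) to luciferin in 25mM KPO4. Compound was preincubated 10 min at 37C, then NADPH regeneration started a 60 min reaction at 37C. Luminescence was read after detection reagent, normalized to 57uM sulphaphenazole.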

[41] = target: Cytochrome P450 3A4 (Homo sapiens) (UniProt P08684); test: qHTS Assay for Inhibitors and Substrates of Cytochrome P450 3A4 (AID 884); further: potency means the concentration at half of the fitted maximal effect; nearly all actives have a fitted effect of over 50% in size
Sequence of Cytochrome P450 3A4 (Homo sapiens) (P08684 whole entry, looked up): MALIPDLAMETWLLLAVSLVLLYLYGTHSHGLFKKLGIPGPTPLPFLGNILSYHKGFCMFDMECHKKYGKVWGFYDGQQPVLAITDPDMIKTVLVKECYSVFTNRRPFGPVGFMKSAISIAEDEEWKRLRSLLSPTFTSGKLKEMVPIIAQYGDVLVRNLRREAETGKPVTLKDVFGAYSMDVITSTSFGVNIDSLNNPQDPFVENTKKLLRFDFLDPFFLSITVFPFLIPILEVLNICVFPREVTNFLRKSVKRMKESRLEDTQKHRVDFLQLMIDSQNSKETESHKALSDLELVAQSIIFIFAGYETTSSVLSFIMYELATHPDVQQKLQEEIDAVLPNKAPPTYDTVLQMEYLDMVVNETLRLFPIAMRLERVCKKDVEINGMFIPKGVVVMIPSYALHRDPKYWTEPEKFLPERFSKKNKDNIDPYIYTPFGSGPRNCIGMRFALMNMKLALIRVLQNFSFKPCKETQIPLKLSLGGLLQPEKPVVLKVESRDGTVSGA
Summary of the method: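 20 nM human CYP3A4 with 25 uM Luciferin-PPXE (at KM) in 200 mM KPO4, preincubated 10 min with compound; NADPH regeneration started a 60 min RT reaction. Luciferin detected by luminescence, normalized to 57 uM ketoconazole as full inhibition.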

[42] = target: Cytochrome P450 3A4 (Homo sapiens) (UniProt P08684); test: qHTS Assay for Activators of Cytochrome P450 3A4 (AID 885); further: nearly all actives have a fitted effect of over 65% in size
Summary of the method: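 20nM CYP3A4 + 25uM Luciferin-PPXE (=KM), 200mM KPO4; cpd 10 min RT; NADPH regen, 60 min RT; stop w/ detection buffer, 20 min; luminescence. Normalized to 57 uM ketoconazole.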

C[C@@](Cc1ccccc1)(NC(=O)CN)c1ccccc1
active: Potency [16] 5.62 µM | Potency [22] 9.53 µM | Potency [25] 3.79 µM | Potency [26] 4.78 µM | Potency [27] 12.6 µM | Potency [30] 8.49 µM | Potency [34] 3.55 µM | Potency [36] 3.79 µM
inactive: Potency [1] > 46 µM | Potency [2] > 46 µM | Potency [3] | Potency [4] | outcome [5] | Potency [6] | Potency [7] | Potency [8] | Potency [9] | activity, negative = inhibition ([10]; parasite line A) 17.9% | activity, negative = inhibition ([10]; parasite line B) 2.96% | Potency [11] | Potency [12] | Potency [13] | Potency [14] | Potency [15] | Potency [17] | Potency [18] | Potency [19] | Potency [20] | Potency [21] | Potency [23] | Potency [24] | Potency [28] | Potency [29] | Potency [31] | Potency [32] | Potency [33] | Potency [35]

COc1ccc(-c2coc3ccc(O[C@@H]4O[C@@H](COC(C)=O)[C@@H](OC(C)=O)[C@@H](OC(C)=O)[C@H]4OC(C)=O)c(OC(C)=O)c3c2=O)cc1
inactive: Potency [1] > 46 µM | Potency [2] > 46 µM | Potency [37] | Potency [38]

NCCC[C@@H](CC(=O)N[C@@H]1CCCC[C@H]1C(=O)N[C@H](CC(=O)N[C@@H](CCC(=O)O)CC(=O)O)Cc1c[nH]c2ccccc12)NC(=O)C[C@H](Cc1ccccc1)NC(=O)[C@@H]1CCCC[C@H]1N
inactive: Potency [2] > 46 µM | Potency [3] | Potency [39] | Potency [40] | Potency [37] | Potency [38]

O=c1cc(-c2ccccc2)oc2c1ccc1ccccc12
inactive: Potency [1] > 46 µM | Potency [2] > 46 µM | Potency [42] | outcome [5]
active: Potency [41] 12.6 µM | Potency [38] 2 µM

Fc1ccc2[nH]c3c(N4CCN(Cc5ccc6c(c5)OCO6)CC4)ncnc3c2c1
inactive: Potency [1] > 20.6 µM
